# Legend:
# H1975 [1] = assay: area under confluence curve of compound monotherapy; compare to DMSO control AUC of the same experiment (AUC (confluence x time, arbitrary))
# How it was run: (§1)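 EGFR-mutant adenocarcinoma lines (RPMI 1640, 10% FBS, 37 °C, 5% CO2) were seeded at 20,000–30,000 cells/well in 48-well plates and next day given test compound alone at one dose (highest with <50% parental inhibition, or 1 uM), refreshed after PBS washes every 3–4 days, then drug-free from DTP stage (10–21 days). IncuCyte confluence was tracked until EGFR-inhibitor-only wells regrew. Area under the confluence curve came from Prism (median of triplicates where run), beside same-experiment vehicle AUC.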
# HCC2279 [2] = assay: as above
# How it was run: as §1
# HCC2935 [3] = assay: as above
# How it was run: as §1
# HCC4006 [4] = assay: as above
# How it was run: as §1
# HCC827 [5] = assay: as above
# How it was run: as §1
# II-18 [6] = assay: as above
# How it was run: as §1
# H1975 [7] = assay: area under confluence curve of osimertinib + compound combination regimen (DTP regrowth); compare to osimertinib-only DTP control AUC of the same experiment (AUC (confluence x time, arbitrary)); conditions: test compound dose 300 nM, DMSO control AUC in same experiment: 14522
# How it was run: (§2)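 The area under the IncuCyte confluence–time curve, calculated in Prism and taken as the median of triplicates where available, is the value reported. It was measured in EGFR-mutant NSCLC lines that received the EGFR inhibitor either alone, followed by a test compound, or together with a fixed-dose test compound until the persister stage (10–21 days) and then drug-free medium. Medium was refreshed every 3–4 days until the inhibitor-only wells were confluent again.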
# HCC2279 [8] = assay: as above; conditions: test compound dose 300 nM, DMSO control AUC in same experiment: 27284
# How it was run: as §2
# HCC2935 [9] = assay: as above; conditions: test compound dose 300 nM, DMSO control AUC in same experiment: 11459
# How it was run: as §2
# HCC4006 [10] = assay: as above; conditions: test compound dose 30 nM, DMSO control AUC in same experiment: 10921
# How it was run: as §2
# HCC827 [11] = assay: as above; conditions: test compound dose 300 nM, DMSO control AUC in same experiment: 48895
# How it was run: as §2
# II-18 [12] = assay: as above; conditions: test compound dose 30 nM, DMSO control AUC in same experiment: 18996
# How it was run: as §2
# [13] = 100 nM, DMSO control AUC in same experiment: 11459
# [14] = 100 nM, DMSO control AUC in same experiment: 13556
# [15] = 300 nM, DMSO control AUC in same experiment: 40085
# [16] = 300 nM, DMSO control AUC in same experiment: 15413
# [17] = 300 nM, DMSO control AUC in same experiment: 10921
compound,measurement,setting,value
COC(=O)c1ccc([C@H]2c3[nH]c4ccccc4c3C[C@H](C(=O)OC)N2C(=O)CCl)cc1,area under confluence curve,"H1975 [1]; 100 nM, DMSO control AUC in same experiment: 26010",25200
same,area under confluence curve,"HCC2279 [2]; 100 nM, DMSO control AUC in same experiment: 9426",9000
same,area under confluence curve,HCC2935 [3]; [13],11700
same,area under confluence curve,"HCC4006 [4]; 100 nM, DMSO control AUC in same experiment: 16638",16200
same,area under confluence curve,"HCC827 [5]; 100 nM, DMSO control AUC in same experiment: 35394",29100
same,area under confluence curve,II-18 [6]; [14],7620
CCN1CCN(Cc2ccc(Nc3ncc(F)c(-c4cc(F)c5nc(C)n(C(C)C)c5c4)n3)nc2)CC1 [Abemaciclib],area under confluence curve,"H1975 [1]; 100 nM, DMSO control AUC in same experiment: 14522",13800
same,area under confluence curve,"HCC2279 [2]; 100 nM, DMSO control AUC in same experiment: 27284",22900
same,area under confluence curve,HCC2935 [3]; [13],8290
same,area under confluence curve,"HCC4006 [4]; 100 nM, DMSO control AUC in same experiment: 10921",9680
same,area under confluence curve,"HCC827 [5]; 100 nM, DMSO control AUC in same experiment: 48895",48500
same,area under confluence curve,II-18 [6]; [14],14000
Cn1cnc2c(F)c(Nc3ccc(Br)cc3Cl)c(C(=O)NOCCO)cc21 [Selumetinib],area under confluence curve,"H1975 [1]; 300 nM, DMSO control AUC in same experiment: 14522",17100
same,area under confluence curve,HCC2279 [2]; [15],37400
same,area under confluence curve,HCC2935 [3]; [16],17800
same,area under confluence curve,HCC4006 [4]; [17],11800
same,area under confluence curve,"HCC827 [5]; 300 nM, DMSO control AUC in same experiment: 48895",45800
same,area under confluence curve,"II-18 [6]; 300 nM, DMSO control AUC in same experiment: 18482",15300
COc1nnc2ccc(N3CCC(c4ccc(OCCN5CCN(C)C(=O)[C@H]5C)cc4)CC3)nn12 + C=CC(=O)Nc1cc(Nc2nccc(-c3cn(C)c4ccccc34)n2)c(OC)cc1N(C)CCN(C)C [osimertinib],area under confluence curve,"H1975 [7]; dosing schedule: sequential, osimertinib-only DTP control AUC in same experiment: 12533",3520
same,area under confluence curve,"H1975 [7]; dosing schedule: upfront, osimertinib-only DTP control AUC in same experiment: 18969",15900
same,area under confluence curve,"HCC2279 [8]; dosing schedule: sequential, osimertinib-only DTP control AUC in same experiment: 5698",2470
same,area under confluence curve,"HCC2279 [8]; dosing schedule: upfront, osimertinib-only DTP control AUC in same experiment: 30623",13900
same,area under confluence curve,"HCC2935 [9]; dosing schedule: sequential, osimertinib-only DTP control AUC in same experiment: 9121",2580
same,area under confluence curve,"HCC2935 [9]; dosing schedule: upfront, osimertinib-only DTP control AUC in same experiment: 12748",4310
same,area under confluence curve,"HCC4006 [10]; dosing schedule: sequential, osimertinib-only DTP control AUC in same experiment: 14882",6680
same,area under confluence curve,"HCC4006 [10]; dosing schedule: upfront, osimertinib-only DTP control AUC in same experiment: 18913",5730
same,area under confluence curve,"HCC827 [11]; dosing schedule: sequential, osimertinib-only DTP control AUC in same experiment: 18675",4180
same,area under confluence curve,"HCC827 [11]; dosing schedule: upfront, osimertinib-only DTP control AUC in same experiment: 25542",12300
same,area under confluence curve,"II-18 [12]; dosing schedule: sequential, osimertinib-only DTP control AUC in same experiment: 16416",4370
same,area under confluence curve,"II-18 [12]; dosing schedule: upfront, osimertinib-only DTP control AUC in same experiment: 18996",14400
COc1nn(C)cc1Nc1nccc(-c2c[nH]c3c(NC(=O)[C@@H](C)N4CCN(C)CC4)cccc23)n1,area under confluence curve,"H1975 [1]; 1000 nM, DMSO control AUC in same experiment: 15857",17600
same,area under confluence curve,"HCC2279 [2]; 1000 nM, DMSO control AUC in same experiment: 14404",15500
same,area under confluence curve,"HCC2935 [3]; 1000 nM, DMSO control AUC in same experiment: 19215",20800
same,area under confluence curve,"HCC4006 [4]; 1000 nM, DMSO control AUC in same experiment: 18415",18600
same,area under confluence curve,"HCC827 [5]; 1000 nM, DMSO control AUC in same experiment: 21320",19500
same,area under confluence curve,"II-18 [6]; 1000 nM, DMSO control AUC in same experiment: 11834",5850
O=C(NC[C@H](O)CN1CCc2ccccc2C1)c1ccnc(NC2CCC2)c1,area under confluence curve,"H1975 [1]; 300 nM, DMSO control AUC in same experiment: 20657",20400
same,area under confluence curve,HCC2279 [2]; [15],25900
same,area under confluence curve,HCC2935 [3]; [16],16200
same,area under confluence curve,HCC4006 [4]; [17],8430
same,area under confluence curve,"HCC827 [5]; 300 nM, DMSO control AUC in same experiment: 43928",45500
same,area under confluence curve,"II-18 [6]; 300 nM, DMSO control AUC in same experiment: 7080",8360
Cc1cc(N2C[C@@H](C)N[C@@H](C)C2)ncc1-c1ccc(-c2nc3c(ccn3C)c(=O)[nH]2)cc1,area under confluence curve,"H1975 [1]; 1000 nM, DMSO control AUC in same experiment: 20657",19600
same,area under confluence curve,"HCC2279 [2]; 1000 nM, DMSO control AUC in same experiment: 40085",40800
same,area under confluence curve,"HCC2935 [3]; 1000 nM, DMSO control AUC in same experiment: 15413",14600
same,area under confluence curve,"HCC4006 [4]; 1000 nM, DMSO control AUC in same experiment: 10921",10500
same,area under confluence curve,"HCC827 [5]; 1000 nM, DMSO control AUC in same experiment: 48895",48800
same,area under confluence curve,"II-18 [6]; 1000 nM, DMSO control AUC in same experiment: 7080",6490
